Bioassay records deposited in PubChem by National Center for Advancing Translational Sciences (NCATS).
Most compounds without a hit are left out; they make up all but 2.4% or so of the library.
POLI inh – qHTS for Inhibitors of Polymerase Iota | Potency, µM (top dose mostly 115 µM), for the others: top-dose activity, negative = inhibition, usual class: inhibitors | AID 588590, 2011 | Pol iota fluorescent replication assay, 10 min | hit rate 1% among 390,000; also: potency is read from the fitted curve at half-maximal effect
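Pol iota at 10 nM preincubated 15 min with compounds at room temperature; reaction started with fluorescent substrate, 50 nM final. Fluorescence read kinetically at 0 and 10 min; buffer-only wells as negative control.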
FEN1 inh – qHTS Assay for the Inhibitors of Human Flap endonuclease 1 (FEN1); AID 588795, 2011; Recombinant FEN1 flap cleavage, fluorescence, 15 min; hit rate 0.35% among 390,000; Potency, µM (top dose mostly 114 µM), for the others: at the top dose activity change, negative = inhibition, actives largely listed as inhibitors; P39748; also: potency is read from the fitted curve at half-maximal effect; % is scaled to controls: 0 for no effect and ±100 for the full control effect; nearly all actives have a fitted effect of over 65% in size
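Potency values derive from four-parameter Hill fits of normalized qHTS data. The reaction used 10 nM FEN1 preincubated 15 min at room temperature with compound, then 50 nM DNA substrate, read at 0 and 15 min.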
POLK inh – qHTS for Inhibitors of Polymerase Kappa. Potency, µM (series often up to 107 µM), inactives show at the highest dose activity, negative = inhibition, most hits filed as inhibitors. purified Pol kappa, fluorescent DNA synthesis assay, 10 min. DNA polymerase kappa (Homo sapiens), Q9UBT6. AID 588579, 2011. hit rate 0.53% among 400,000; also: potency is read from the fitted curve at half-maximal effect; % is scaled to controls: 0 for no effect and ±100 for the full control effect
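Inhibition of 10 nM Pol kappa is measured by a fluorescent read-out at 0 and 10 min following addition of 50 nM substrate (final), with a 15-min room-temperature compound preincubation.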
WRN inhibitor – qHTS for Inhibitors of WRN Helicase; Bifunctional 3'-5' exonuclease/ATP-dependent helicase WRN (Homo sapiens), Q14191; WRN helicase unwinding, fluorescent forked duplex, kinetic; Potency, µM (doses to about 114 µM), for inactives: at the top dose activity change, negative = inhibition, usual class: inhibitors; hit rate 0.46% among 360,000; AID 651768, 2012; also: potency is read from the fitted curve at half-maximal effect; % is scaled to controls: 0 for no effect and ±100 for the full control effect; nearly all actives have a fitted effect of over 55% in size
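WRN at 20 nM final preincubated with compound 15 min at room temperature; reaction started with 100 nM fluorophore/quencher forked duplex oligonucleotide and 2 mM ATP final. Unwinding followed kinetically by red fluorescence (ex 525, em 598 nm).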
POLB inh – qHTS Assay for Inhibitors of DNA Polymerase Beta | P06746 | Potency, µM (top dose mostly 114 µM), inactives show top-dose activity change, negative = inhibition, usual class: inhibitors | hit rate 1.3% among 340,000 | Pol beta primer extension/strand displacement, fluorescence kinetic; also: potency is read from the fitted curve at half-maximal effect; % is scaled to controls: 0 for no effect and ±100 for the full control effect
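Homogeneous kinetic assay of primer extension and strand displacement by 10 nM Pol beta, preincubated 15 min at room temperature with compound before 50 nM substrate (final) was added. Read at 0 and 10 min; four-parameter Hill fit.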
Pol eta inh-1 – qHTS for Inhibitors of Polymerase Eta. DNA polymerase eta (Homo sapiens), Q9Y253. Potency, µM (titrated, usually from 114 µM), for inactives: at the highest dose activity change, negative = inhibition, actives largely listed as inhibitors. AID 588591, 2011. recombinant Pol eta, fluorescent DNA replication assay. hit rate 1.2% among 390,000; also: potency is read from the fitted curve at half-maximal effect; % is scaled to controls: 0 for no effect and ±100 for the full control effect
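Fluorescent replication assay: 50 nM final substrate added after a 15 min room-temperature compound preincubation with 10 nM enzyme. Signal taken at 0 min and again at 10 min.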
Pol iota confirm – qHTS for Inhibitors of Polymerase Iota: Confirmatory Assay for Cherry-picked Compounds; AID 720496, 2013; hit rate 77% among 1,500; Potency, µM, hits mostly inhibitors; shares compounds with POLK inh; Pol iota primer extension, TAMRA/BHQ fluorescence; also: potency is read from the fitted curve at half-maximal effect
GALK confirm – Confirmation Assay for Inhibitors of Human Galactokinase (GALK) | shares compounds with Pol eta inh-1 | purified GALK, Kinase-Glo ATP depletion luminescence | Potency, µM (series often up to 115 µM), inactives show at the highest dose activity, negative = inhibition, usual class: inhibitors | hit rate 70% among 150 | AID 2015, 2009
Redox cycling – Confirmatory Assay for Inhibitors of Human Galactokinase (GALK): Phenol-HRP redox assay counterscreen; shares compounds with Pol eta inh-1; Phenol red-HRP H2O2 redox cycling, absorbance 600 nm; Potency, µM (titrated, usually from 115 µM), for inactives: at the top dose activity change, negative = H2O2 signal, usual class: inhibitors; hit rate 40% among 150
HEK293 viability – Secondary Assay for Inhibitors of Human Galactokinase (GALK): HEK-293 Cell Viability Assay. shares compounds with Pol eta inh-1. HEK-293 viability, ATP luminescence (CellTiter-Glo), 24/48 h. Potency, µM (top dose mostly 46.1 µM), for the others: at the highest dose activity change, negative = cytotoxicity, most hits filed as inhibitors. hit rate 10% among 170. AID 2547, 2010; also: potency is read from the fitted curve at half-maximal effect; % is scaled to controls: 0 for no effect and ±100 for the full control effect
Pol eta inh-2 – qHTS for Inhibitors of Polymerase Eta: Confirmatory Assay for Cherry-picked Compounds. Pol eta primer extension, TAMRA/BHQ fluorescence, 10 min. Potency, µM, hits mostly inhibitors. shares compounds with Pol eta inh-1. hit rate 64% among 2,600. AID 720502, 2013; also: potency is read from the fitted curve at half-maximal effect
* = called active by the depositor; ? = inconclusive; · = not tested or not shown; ! = not active in a repeat; [ ] = remark or other dose. Calls follow the shape of the dose curve; as a rule, active = well fitted curve in the direction sought with a large enough effect; inconclusive = small, poorly fitted or top-dose-only effect, or another doubt; inactive = no such curve, though single readings can be large; an effect the other way counts as inactive or inconclusive.

SMILES	POLI inh	FEN1 inh	POLK inh	WRN inhibitor	POLB inh	Pol eta inh-1	Pol iota confirm	Pol eta inh-2	others
Cc1ccc2c(c1)c(=O)c1c3n2CCN(C(=O)CCl)C3CC1 (centres undefined)	?	?	-41%	?	16µM*	6.3µM*	60*	60*
COc1ccc(C2CC(=O)c3c(O)cc(O)cc3O2)cc1O (centres undefined)	-8%	11%	-17%	-6%	·	1%	·	·
CCOC(=O)c1cnn(-c2nc(OC)cc(OC)n2)c1C(F)(F)F	32%	-8%	-1%	-17%[57.1 µM]	78%	-22%	·	·
COc1cccc(C2C(C(=O)Nc3nc4ccccc4s3)=C(C)NC3=C2C(=O)CC(C)(C)C3)c1OC (centres undefined)	9%	3%	-14%	9%	12%	-2%	·	·
COc1cc2c(C#N)c(N3CCCC3)nc(N)c2c(N)n1	8.9µM*!	?	?	?	?	22µM*	38*	24*
Cc1ccc(NC(=O)N/C=C/c2ccco2)cc1C	40µM*	-3%	79µM*	-32%[57.1 µM]	25µM*	28µM*	·	?
Cc1ccccc1NC(=O)c1cc(-c2ccco2)nc2ccccc12	40µM*	-23%	89µM*	?	·	45µM*	53*	48*
O=C(COC(=O)c1cc2c(s1)CCC2)Nc1ccc(F)cc1	20µM*	-3%	32µM*	?	8.9µM*	18µM*	24*	24*
Cc1ccc(NC(=O)C2CCCN2S(=O)(=O)c2ccc3nc(-c4ccccc4)[nH]c3c2)cc1C (centres undefined)	?	-4%	-26%	·	-33%	-10%	·	·
CCOc1cc(/C=C2\C(=O)NN(c3ccccc3)C2=O)cc([N+](=O)[O-])c1O	11µM*	?	45µM*	?	20µM*	16µM*	?	30*
Cc1ccccc1NC(=O)CN1C(=O)S/C(=C\c2cccn2-c2cccc(C(=O)O)c2)C1=O	?	?	25µM*	?	-87%	3.5µM*	42*	48*
